HTT-AS act: Primary qHTS for Identification of Small Molecule Activators of Huntingtin-Antisense Promoter Activity; Potency, µM (highest dose often 57.5 µM), hits mostly activators; AID 1508624, 2021; HEK293 HTT-AS promoter firefly luciferase reporter, 24 h; response scale: percent change from vehicle, -100% = no light; 0.24% of 48,000 active; note: nearly all actives have a fitted effect of over 55% in size
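HEK293 cells carrying firefly luciferase reporters were seeded at 2,500 per well in Opti-MEM and cultured for 24 h. They were then treated with compounds at up to 57.5 uM final for 24 h at 37 degrees C before Dual-Glo luminescence readout.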
HTT promoter inh: Primary qHTS for Identification of Small Molecule Inhibitors of Huntingtin Promoter Activity; HEK293 HTT promoter firefly luciferase reporter, 24 h; Potency, µM (titrated, usually from 57.5 µM), most hits filed as inhibitors; 0.93% of 48,000 active; AID 1508623, 2021; note: nearly all actives have a fitted effect of over 50% in size
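Quantitative HTS used concentration series of up to 57.5 uM final on HEK293 luciferase reporter cells, 24 h at 37 degrees C. Readout was Dual-Glo firefly luminescence.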
SKOV3 invasion: Primary qHTS assay for Inhibitors of ovarian cancer metastasis using an organotypic tumor microenvironment (TME) model | SKOV3ip1-GFP adhesion/invasion on 3D omental model, fluorescence | Potency, µM (top dose mostly 45.8 µM), usual class: inhibitors | 0.1% of 46,000 active; note: nearly all actives have a fitted effect of over 65% in size
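Primary human omental fibroblast/mesothelial 3D culture pre-formed 48 h. SKOV3ip1-GFP cells added with compounds (0.36-46 umol/L), incubated 2 h RT/16 h 37 C, fixed; GFP cells quantified at 488/509 nm.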
NTMT1 inhibitor: Primary qHTS for Inhibitors of N-terminal methyltransferase 1 (NTMT1): MTaseGlo Assay | NTMT1 MTase-Glo SAH luminescence, purified enzyme | 2.5% of 59,000 active | Potency, µM (top dose mostly 114 µM), usual class: inhibitors | AID 1645870, 2021 | N-terminal Xaa-Pro-Lys N-methyltransferase 1 (Homo sapiens), Q9BV86; note: nearly all actives have a fitted effect of over 65% in size
DRV1 agonist: qHTS for Agonists of Human Resolvin D1 Receptor DRV1. 2.5% of 48,000 active. Probable G-protein coupled receptor 32 (Homo sapiens), O75388. CHO-K1 GPR32 beta-arrestin PathHunter luminescence, 90 min; zero percent set by DMSO-only wells. activation, % at 76.9 µM. AID 1346428, 2018;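 active = activation of at least 60% and not above a set upper limit, about 1 call in 100 departs from these limits; inconclusive = activation of 40% to 60%, or above that upper limit; inactive = activation under 40%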
Target sequence (O75388 whole entry, looked up): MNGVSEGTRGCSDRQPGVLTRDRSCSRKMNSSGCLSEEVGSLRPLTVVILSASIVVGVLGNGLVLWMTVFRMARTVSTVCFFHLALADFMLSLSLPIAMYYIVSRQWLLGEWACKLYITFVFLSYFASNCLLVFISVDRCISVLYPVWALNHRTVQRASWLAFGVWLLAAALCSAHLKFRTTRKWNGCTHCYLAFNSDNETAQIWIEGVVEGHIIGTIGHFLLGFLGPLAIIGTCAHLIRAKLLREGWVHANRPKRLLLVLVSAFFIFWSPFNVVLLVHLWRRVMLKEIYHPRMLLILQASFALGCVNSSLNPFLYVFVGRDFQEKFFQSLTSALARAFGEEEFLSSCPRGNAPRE
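CHO-K1 cells stably expressing ProLink-tagged GPR32 and Enzyme Activator-tagged beta-arrestin were seeded at 2,500 cells/well overnight, exposed to compounds for 90 min at 37 °C, then read by beta-Gal complementation chemiluminescence after 1 h detection reagent.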
Hits are given with their value; – = inactive; ? = inconclusive; · = not tested or not shown; ! = a repeat was not active; [ ] = remark or other dose. A selection: hits, their analogues and other compounds. The true share with any hit is near 4.5%. Unless noted, calls come from the whole dose curve; as a rule, active = well fitted curve in the direction sought with a large enough effect; inconclusive = small, poorly fitted or top-dose-only effect, or another doubt; inactive = no such curve, though single readings can be large; an effect the other way counts as inactive or inconclusive.

SMILES | HTT-AS act | HTT promoter inh | SKOV3 invasion | NTMT1 inhibitor | DRV1 agonist
Cc1nc(-c2ccccc2)sc1-c1ccc(SCC(=O)Nc2ccccc2)nn1 | – | – | – | – | –
COc1ccc(NC(=O)c2c(C)oc3ccc(O)c(CN4CCC(C)CC4)c23)cc1Cl | · | · | – | · | 83
CC(=O)C1=C(c2ccc(Cl)c(Cl)c2)N(C(C)=O)n2cnnc2S1 | – | ? | ? | 56.2µM | –
Cc1cc(C)c2sc(N3CCN(C(=O)C4CC4)CC3)nc2c1 | ? | – | – | 79.4µM | –
O=C(c1ccc2c(Cl)c3c(nc2c1)CCCC3)N1CCN(c2ccc(Cl)cc2)CC1 | – | – | – | – | –
CC(=O)N1CCN(c2ccc(OC[C@H]3CO[C@](Cn4ccnc4)(c4ccc(Cl)cc4Cl)O3)cc2)CC1 | – | – | – | 22µM! | –
COc1cc(OC)c(NC(=O)CC(C)S(=O)(=O)c2ccc3c(c2)NC(=O)CO3)cc1Cl (stereo not given) | – | – | – | – | 73.4
CCOC(=O)c1c(Nc2cccc(C)c2)nnc(-c2ccccc2)c1-c1ccccc1 | – | ? | – | – | –
O=C(CN1C(=O)COc2ccc(S(=O)(=O)N3CCCCC3)cc21)NCc1ccc(F)cc1 | – | – | – | – | –
CCOc1ccc(C(=O)c2cn(CC(=O)Nc3ccc(OC)cc3)c3cc4c(cc3c2=O)OCO4)cc1 | – | – | – | ? | –
COc1cc(CNC(=O)c2cc3n(n2)CCCN(Cc2ccc(C)cc2)C3=O)cc(OC)c1OC | – | ? | – | – | –
O=C(Cc1ccc(Cl)cc1)NCCc1csc2nc(-c3ccccc3F)nn12 | – | – | – | – | 120.9
O=S(=O)(NCc1ccc(Cl)cc1)c1ccc2[nH]c3c(c2c1)CCCC3 | – | – | – | ? | 77
CCCOCc1cc(CN2CCN(c3ccccc3OC)CC2)c(O)c2ncccc12 | – | ? | – | – | –
CCN(CC)CCOc1ccc(C(O)(Cc2ccc(Cl)cc2)c2ccc(C)cc2)cc1 (stereo not given) | – | – | · | – | 63
Cc1c2cnn(-c3ccccc3)c(=O)c2c(C)n1CC(=O)N1CCN(c2ccc(F)cc2)CC1 | – | ? | – | ? | –
CC(C)N(CCCNC(=O)Nc1ccc(C(C)(C)C)cc1)C[C@H]1O[C@@H](n2cc(Br)c3c(N)ncnc32)[C@H](O)[C@@H]1O | · | · | · | 8.9µM | ·
COc1cc(OC)cc(C(=O)Nc2cc3c(cc2N2CCCCC2)n(C)c(=O)n3C)c1 | · | · | – | · | –
OC[C@H]1O[C@@H](n2cnc3c(=S)nc[nH]c32)[C@H](O)[C@@H]1O | – | ? | · | 5.6µM | –
COc1cc2ccccc2cc1C(=O)N1CCN(c2nc3ccc(F)cc3s2)CC1 | – | ? | – | – | –
Cc1ccc(CN2CCCn3nc(C(=O)NCc4ccc(OC(C)C)cc4)cc3C2=O)cc1 | – | 18µM | – | – | –
Cc1cc(C)c(Nc2nn3c(=O)c4cc5c(cc4nc3s2)OCO5)c(C)c1 | – | – | – | 45µM | –
Cc1cc(OCCCSc2nc(-c3ccc(C(C)(C)C)cc3)nc3cc(=O)[nH]n23)ccc1Cl | – | – | – | 50.1µM! | –
CCc1ccc(S(=O)(=O)NCCc2csc3nc(-c4ccccc4)nn23)s1 | – | ? | – | ? | –
CCC(C=C[C@@H]1OC(=O)C=C[C@H]1C)=C[C@H](C)CC=CC(C)=C[C@@H](C)C(=O)[C@@H](C)[C@H](O)[C@@H](C)CC(C)=CC(=O)O | –[2.23 µM] | ? | –[1.72 µM] | 1µM | ·
CCc1ccc(S(=O)(=O)NCc2ccc3c(c2)CCN3C(=O)c2ccc(C)cc2)cc1 | – | ? | – | – | –
Cc1nn(CCCC(=O)Nc2cccc(C(F)(F)F)c2)c(=O)c2nn(-c3ccccc3)c(C)c12 | – | – | – | – | –
O=C(COc1ccccc1F)OCc1cc(=O)n2nc(-c3cccs3)sc2n1 | – | – | – | – | –
Cc1ccc(C)c(N2CCN(C(=O)C3CCCN(S(=O)(=O)c4cccc5nonc45)C3)CC2)c1 (stereo not given) | – | ? | – | – | –
CCOCc1cc(CN2CCN(c3ccccc3OC)CC2)c(O)c2ncccc12 | – | 11µM | – | – | –

Source: PubChem
